# Test results: PubChem BioAssay (NCATS)
# Where “and” joins values, the source holds several entries; their conditions need not be identical. Identical values can stand only once. Calls of active or inactive are those of the source. Calls come from the whole dose curve; as a rule, active = well fitted activation curve with a large enough effect; inconclusive = small, poorly fitted or top-dose-only effect; inactive = flat fitted curve, though single readings scatter.
# Assay: Cellular Toxicity (caspase-3) N2a (AID 665);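 note: compound exposure lasted 16 h at 37 °C before readout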
# Details: N2a cells, luminescence, normalized: DMSO 0%, 10 µM staurosporine 100%; at 92.2 µM (top of the series)
# From the text: NIH Chemical Genomics Center [NCGC]
# NIH Molecular Libraries Screening Centers Network [MLSCN]
# National Institutes of Environmental Health Sciences [NIEHS]
# National Toxicology Program [NTP]
# We have developed a 1536-well cell-based assay for quantitative high throughput screening (qHTS) against a number of cell lines to determine in vitro caspase 3/7 activity of small molecules. This particular assay uses the N2a cell line which is derived from mouse neuroblastoma.
# NCGC Assay Protocol Summary:
# The Caspase-Glo 3/7 assay (Promega) is a homogeneous method to measure caspase-3 and caspase-7 activities in cultured cells. The quantitation of caspase 3/7 activity is based on the cleavage of a peptide-aminoluciferin substrate. After caspase cleaves the substrate the free aminoluciferin is liberated and serves as the substrate of luciferase, which generates the light. The luminescent signal is proportional to the amount of caspase 3/7 activity present.
# Using the Caspase-Glo 3/7 assay, the amount of caspase 3/7 activity was measured in the N2a cells with complete culture medium following compound treatment for 16 hours. The assay was performed in opaque white 1536-well plates. In the screen, staurosporine and doxorubicin were used as positive controls. Library compounds were measured for their ability to cause the activation of caspase 3/7 in the cell line, as reflected by an increase in luminescence signal, in a concentration-dependent manner. Data were normalized to the controls for basal activity (DMSO only) and 100% stimulation (10 uM staurosporine). AC50 values were determined from concentration-response data modeled with the standard Hill equation.
# qHTS protocol for caspase 3/7 assay in mouse N2a cell line
# [Step] [Parameter] [Value] [Description]
# 1. Reagent; 5 uL; 1500 mouse N2a cells/well
# 2. Time; 5 hr; 37 °C incubation
# 4. Controls; 23 nL; doxorubicin 7 pM to 100 uM & staurosporine 1.4 pM to 20 uM
# 5. Time; 16 hr; 37 °C incubation
# 6. Reagent; 5 uL; Caspase-Glo 3/7 reagent
# 7. Time; 1 hr; Room Temperature
# 8. Detection; Luminescence; Viewlux plate reader
# Keywords: caspase 3/7, apoptosis, mouse N2a cell line, luminescence, NTPHTS, NTPHTS_NCGC, NIEHS, EPA, DSSTox, MLSMR, MLSCN, NIH Roadmap, qHTS, NCGC
row,SMILES,caspase-3 activation
1,O=[N+]([O-])c1ccc(Cl)c(Cl)c1,-2.95% (inactive)
2,CCCOC(=O)c1ccccc1C(=O)OCCC,2.99% (inactive)
3,CC(=O)[O-].CC(=O)[O-].O.O.O.[Pb+2],0.731% (inactive) and -2.95% (inactive)
4,O=C=NC1CCCCC1,0.146% (inactive) and -1.42% (inactive)
5,OCC1CO1 (stereo not given),-2.46% (inactive)
6,CC(C)(C)OO,-2.06% (inactive) and -1.93% (inactive)
7,CC(O)CCl (stereo not given),3.17% (inactive)
8,C[C@]12CC[C@H]3[C@@H](CCC4=CC(=O)CC[C@@]43C)[C@@H]1CC[C@@H]2O,3.16% (inactive)
9,CCc1cccc(CC)c1N(COC)C(=O)CCl,4.56% (inactive)
10,C=C(C)C(=O)OCC1CO1 (stereo not given),-4.34% (inactive)
11,Clc1cccc(C(Cl)(Cl)Cl)n1,-0.536% (inactive)
12,O=S1OCC2C(CO1)C1(Cl)C(Cl)=C(Cl)C2(Cl)C1(Cl)Cl (stereo not given),12.4% (inactive)
13,Oc1ccc(Cl)cc1Cl,-0.627% (inactive)
14,CCN(CC)c1ccccc1,-1.42% (inactive)
15,COC1=CC(=O)OC(CCc2ccccc2)C1 (stereo not given),-5.42% (inactive)
16,CCCSC(=O)Cl,-1.31% (inactive)
17,CCCCOCCOP(=O)(OCCOCCCC)OCCOCCCC,-1.18% (inactive)
18,C=CC(=C)C,-1.13% (inactive)
19,ClC(Cl)=C(c1ccc(Cl)cc1)c1ccc(Cl)cc1,2.33% (inactive) and 2.48% (inactive)
20,COC1=CC(=O)O[C@@H](/C=C/c2ccc3c(c2)OCO3)C1,-17.2% (inactive)

row,SMILES,caspase-3 activation
1,Brc1ccc(Oc2cc(Br)c(Br)cc2Br)c(Br)c1,12.3% (inactive) and 4.39% (inactive)
2,CCNc1nc(Cl)nc(NC(C)C)n1,-0.492% (inactive)
3,CC(C)(C)OOC(C)(C)C,0.408% (inactive)
4,CCSC(=O)Cl,-2.14% (inactive)
5,Clc1cc(Cl)c(-c2cc(Cl)c(Cl)cc2Cl)cc1Cl,-0.702% (inactive)
6,COc1ccc(C=O)cc1OC,-1.73% (inactive)
7,Clc1nc(Cl)nc(Nc2ccccc2Cl)n1,0.587% (inactive)
8,O=C(O)COc1ccc(Cl)cc1Cl,-2.05% (inactive) and -1.8% (inactive)
9,CN=C=S,2.61% (inactive)
10,CCCC(=O)Cl,4.05% (inactive)
11,C=CCc1ccc2c(c1)OCO2,-4.3% (inactive)
12,Cc1ccc2ccccc2c1,-4.52% (inactive)
13,C/C=C/c1ccc2c(c1)OCO2,0.0142% (inactive)
14,COP(=S)(OC)Oc1ccc([N+](=O)[O-])cc1,-2.62% (inactive)
15,O=[N+]([O-])c1cccc2ccccc12,-0.0738% (inactive)
16,Cc1ccc(O)c(C)c1,3.54% (inactive)
17,c1ccc2c(c1)CCCC2,1.3% (inactive)
18,BrCCBr,-3.9% (inactive)
19,Clc1ccc2ccccc2c1,4.04% (inactive)
20,c1ccc(N=Nc2ccccc2)cc1,-2.4% (inactive)
